Assay outcomes: PubChem BioAssay, National Center for Advancing Translational Sciences (NCATS)
Compounds with a hit are over-represented: about 11% of the library has one in this group of screens.
RORg inh: blocks mouse ROR gamma transcriptional activity | Drosophila S2 Gal4-RORgamma UAS-luciferase reporter, 20 h | AID 2551 | hit rate 5.4% among 310,000 | Potency, µM (highest dose often 53.6 µM), inactives show at the highest dose activity change, negative = inhibition, actives largely listed as inhibitors | P51450; further: potency means the concentration at half of the fitted maximal effect; on the % scale 0 is the no-effect control and ±100 the full control effect; nearly all actives have a fitted effect of over 60% in size
Target sequence (P51450 whole entry, looked up, the tested form may be a part): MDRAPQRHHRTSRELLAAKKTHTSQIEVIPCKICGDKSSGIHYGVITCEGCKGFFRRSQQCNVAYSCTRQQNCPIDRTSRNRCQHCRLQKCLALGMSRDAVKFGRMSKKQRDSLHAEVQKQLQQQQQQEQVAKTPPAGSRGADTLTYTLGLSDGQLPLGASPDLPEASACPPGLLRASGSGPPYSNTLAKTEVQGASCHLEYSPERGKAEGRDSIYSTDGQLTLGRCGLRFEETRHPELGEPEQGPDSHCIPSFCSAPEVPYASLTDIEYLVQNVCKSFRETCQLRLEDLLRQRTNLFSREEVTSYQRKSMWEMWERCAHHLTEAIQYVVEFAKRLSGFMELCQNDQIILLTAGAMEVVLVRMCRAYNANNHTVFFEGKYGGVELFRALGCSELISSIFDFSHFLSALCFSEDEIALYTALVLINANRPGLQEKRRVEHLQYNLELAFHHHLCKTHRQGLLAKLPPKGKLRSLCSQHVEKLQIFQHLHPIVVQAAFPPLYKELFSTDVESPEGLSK
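Read-out: Photinus luciferase luminescence; inhibitors lower reporter signal. Insect Schneider cells with Gal4-ROR gamma fusion under metallothionein promoter, UAS reporter; 700 uM final copper sulfate induction, 20 hr, ambient temperature.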
IL-1B inflam inh: inflammasome signaling inhibition, IL-1 beta readout; THP-1 LPS/ATP IL-1B secretion, AlphaLISA, 16 h; hits give low values; activity change, % at 57.5 µM; hit rate 4.7% among 360,000; AID 743279; in the data active means activity change below about -50%; inconclusive means mostly about -30% to -49%; further: on the % scale 0 is the no-effect control and ±100 the full control effect
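Secreted IL-1B measured by AlphaLISA bead assay after 16 h compound exposure of THP-1 cells; compounds (final up to 57.5 uM) added 1 h before LPS (250 ng/mL) and ATP (1.25 mM) stimulation; lower signal means less secretion.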
SW480 rerep: DNA re-replication induction in SW480 cells; hit rate 1.8% among 340,000; Potency, µM (highest dose often 46.1 µM), for inactives: at the top dose re-replication activation, hits mostly activators; SW480 DNA re-replication, Hoechst DNA content imaging, 48 h; AID 624297; further: potency means the concentration at half of the fitted maximal effect; % of control where 0% means no effect; nearly all actives have a fitted effect of over 55% in size
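Treated cells incubate 48 hr (37 C, 5% CO2), are stained 40 min with Hoechst, and nuclear fluorescence is enumerated; a rise in nuclei with high DNA signal marks re-replication.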
MCF10A rerep: induces DNA re-replication in MCF 10a normal breast cells. hit rate 2.9% among 350,000. Potency, µM (highest dose often 46.1 µM), for inactives: at the highest dose activity, positive = re-replication, hits mostly activators. MCF 10A DNA re-replication, Hoechst nuclear intensity, 48 h. AID 624296; further: potency means the concentration at half of the fitted maximal effect; % of control where 0% means no effect; nearly all actives have a fitted effect of over 50% in size
VP16 counter: inhibits Gal4-VP16 luciferase reporter, ROR gamma counter-screen | Drosophila S2 Gal4-VP16 UAS-luciferase, luminescence, 20 h | Potency, µM (doses to about 53.6 µM), for inactives: at the top dose activity, negative = inhibition, hits mostly inhibitors | hit rate 3.5% among 310,000 | AID 2546;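 further: Gal4-VP16 expression switched on by copper sulfate through the metallothionein promoter; potency means the concentration at half of the fitted maximal effect; on the % scale 0 is the no-effect control and ±100 the full control effect; nearly all actives have a fitted effect of over 50% in size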
* marks the source's active call; other numbers are inactive results; ? = inconclusive; . = no result given; [ ] = another dose, or the depositor's remark. Unless noted, the call rests on the fitted dose curve; in most records, active means well fitted curve in the direction sought with a large enough effect; inconclusive means small, poorly fitted or top-dose-only effect, or another doubt; inactive means no such curve, though single readings can be large; an effect the other way counts as inactive or inconclusive.

SMILES	RORg inh	IL-1B inflam inh	SW480 rerep	MCF10A rerep	VP16 counter
COc1cccc(CN2CCC2(C)C(=O)Nc2cnc3ccccc3c2)c1F (stereo not given)	.	0.0	.	.	.
CN(C)S(=O)(=O)c1ccc(Cl)c(C(=O)Nc2nc3ccccc3[nH]2)c1	?	-7.5	-2.5%	-0.4%	?
O=C(OCn1ncc(Cl)c(Cl)c1=O)c1ccccc1Cl	-89.2%	-97.4*	7.31µM*	5.8µM*	12.6µM*
CCN(CC)CCn1c2ccccc2c2nc3ccccc3nc21	-9.2%	-97.1*	?	?	-2.3%
COc1ccc(OC)c2c(C)cc(N3CCCCCC3)nc12	25.1%	-11.0	?	-5.9%	3.7%
Cc1ccnc(NC(c2ccccn2)c2c(C)[nH]c3ccccc23)c1 (stereo not given)	0.4%	-106.2*	-136.6%	-2.8%	-12.0%
Cc1cc(NCCCN2CCOCC2)n2ncc(-c3ccccc3)c2n1	-25.0%	-5.2	-3.8%	4.6%	-0.4%
CCCCCCCCn1cnc2c(N)c(C)c(C)cc21	10µM*	-12.1	11.2%	24.5%	?
C/C(=N\NC(=O)c1ccccc1)c1ccc(NC(=O)c2cccs2)cc1	-6.5%	18.4	1.46µM*	17.1%	4.8%
CC1=CC(C)[C@H](/C=N/n2c(=O)[nH]c3c([nH]c4ccc(C)cc43)c2=O)C(C)C1 (stereo not given in full)	-5.2%	-5.9	?	9.2µM*	-24.3%
COc1ccc(C(=O)c2ccccc2)cc1Br	18.5%	-52.9*	-6.6%	1.6%	4.5%
CC1CCc2sc(C(=O)NN)cc2C1 (stereo not given)	25.7%	-11.6	-1.5%	5.6%	-8.7%
Clc1ccc(-c2ccc(SCc3ccccn3)nn2)cc1	-25.4%	-7.1	-2.6%	?	?
CCOC(=O)c1c(NC(C)=O)sc2c1CCC(C=NCCCN(CC)CC)=C2Sc1ccccc1	.	-96.6*	?	?	.
CCC(C)(C)c1nnc(NC(=O)c2cccc([N+](=O)[O-])c2)s1	12.6µM*	-22.3	16.4%	-3.5%	?
Cc1cccc(C)c1NC(=O)c1cccc2c1C(=O)N(C1CCCCC1)C2	8.2%	-61.6*	?	?	-11.6%
NC[C@@H]1O[C@H](O[C@H]2[C@H](O)[C@H](O[C@@H]3O[C@H](CO)[C@@H](O)[C@H](N)[C@@H]3O)[C@@H](N)C[C@H]2N)[C@@H](O)[C@H](O)[C@@H]1O	22.8%[2.98 µM]	.	-3.1%[20.6 µM]	0.5%[20.6 µM]	-5.9%[17 µM]
CCCCCCCCCCCCCCCC[n+]1ccc(C(N)=O)cc1	?	-102.5*	?	?	-17.9%
Cc1nc(N)nc(N(C)c2ccccc2)c1Br	.	20.7	?	?	.
Cc1ccc2cc(C#N)c(N3CCCN(C(=O)C4CCCO4)CC3)nc2c1C (stereo not given)	-18.5%	?	19.5%	20.6µM*	5.3%
NC(=O)C1CCN(c2nc(C3CC3)nc3c2nnn3Cc2ccccc2)CC1	-19.2%	-27.7	-3.9%	-4.9%	-23.2%
CC(C)C[C@H](NC(=O)OCC1c2ccccc2-c2ccccc21)C(=O)O	.	7.8	11.8%	-3.9%	.
CC(C)(C(=O)N1CCC1(C)C(=O)Nc1ccccc1Br)c1ccccc1 (stereo not given)	.	0.0	.	.	.
CCOC(=O)c1c(NC(C)=O)sc2c(OCCN(CC)CC)c(Br)ccc12	-22.4%	-3.5	-46.7%	-22.8%[9.22 µM]	-0.4%
CC(=O)NCC1CCCN(C(=O)c2ccc(OC3CCN(Cc4ccccn4)CC3)cc2)C1 (stereo not given)	-25.3%	27.8	-7.5%	1.2%	-7.2%
SMILES	RORg inh	IL-1B inflam inh	SW480 rerep	MCF10A rerep	VP16 counter
O=C(NCC1CCOCC1)c1ccc2nc(Cc3cccc(Cl)c3)oc2c1	11.2%	-12.0	-0.4%	9.1%	15.1%
Cc1cc(C)c2cc3c(N)c(C(=O)N4CCc5ccccc5C4)sc3nc2c1	-35.6%	9.3	3.3%	-5.6%	12.9%
O=C(CNC(=O)c1ccccc1)N/N=C/c1ccc([N+](=O)[O-])o1	-27.7%	16.6	?	-0.7%	17.8µM*
COc1ccc(OCCNc2cc(N3CCCCC3)ccc2[N+](=O)[O-])cc1	6.0%	?	-1.4%	14.7%	2.1%
C=CCNC(=S)NNC(=O)CSc1nc2ccccc2s1	7.08µM*	35.4	-5.7%	17.3%	?
COc1ccc(C(=O)Nc2ccccc2C(=O)NCc2cccnc2)cc1OC	.	-3.0	9.6%	4.4%	.
COc1cc(C(=O)Nc2cccc(-c3nnc(-c4ccco4)o3)c2)ccc1OC(C)=O	?	-87.9*	-15.2%	?	-12.6%
CCn1c(CSc2nc3ccccc3s2)n[nH]c1=S	2.51µM*	15.9	?	23.5%	10µM*
NC(=O)C1CCCN(Cc2c(C(=O)N3CCc4ccccc4C3)nc3ccc(Cl)cn23)C1 (stereo not given)	12.7%	-0.8	3.6%	-39.5%	-15.0%
O=C(N/N=C\c1ccc(Cl)cc1)c1sccc1-n1cccc1	?	20.6	-9.1%	?	-8.1%
CCCCCCCn1c(=N)n(CC(O)c2ccco2)c2ccccc21 (stereo not given)	-26.9%	0.0	-37.6%	?	-6.5%
Cc1cnc2ccc(F)cc2c1	.	0.0	.	.	.
CCOC(=O)N/N=C1/C[C@@H](O)[C@@H](O)[C@@H]2[C@@H]3C(=O)N(C4CCCCC4)C(=O)[C@H]3CC[C@H]12	3.6%[10 µM]	.	.	.	0.5%[10 µM]
CCn1c(N2CCN(S(=O)(=O)c3ccc(Cl)cc3)CC2)nc2ccccc21	?	-86.6*	-1.2%	-0.7%	?
O=C(c1ccc2c(c1)OCCO2)N1CCN(c2ncc(C(F)(F)F)cc2Cl)CC1	.	4.6	-6.5%	14.4%	.
CNC(=S)N/N=C/c1c(C)nn(-c2ccccc2)c1Cl	?	-11.3	?	?	0.891µM*
S=c1[nH]nc(-c2cc(-c3ccccc3)n[nH]2)n1/N=C/c1ccc(Cl)cc1	?	105.5	-1.6%	?	?
Nc1ccc[n+](CC(=O)c2ccccc2)c1	-8.9%	7.2	-2.5%	-1.4%	-2.3%
CCC(CC)c1nnc(NC(=O)c2c(C)nn(Cc3ccccc3Cl)c2C)s1	11.2µM*	23.3	-0.1%	13.4%	?
COc1ccc([C@H]2CC(=O)C=C(c3cc(Br)ccc3OC)C2)cc1	.	5.5	?	?	.
CCOc1ccc(S(=O)(=O)N2CCN(c3ccc(C)cc3C)CC2)cc1	?	20.0	-7.2%	-0.8%	-6.9%
CCn1c2ccccc2c2cc(NC(=O)c3cccc(OC)c3OC)ccc21	?	-26.3	1.4%	8.1%	-0.2%
O=C(N/N=C/c1ccccn1)c1cc(-c2ccc(Br)s2)[nH]n1	17.8µM*	23.5	-1.0%	?	-28.4%
C[C@@H]1COc2cc(N(C)CCO)ccc2S(=O)(=O)N1	.	21.1	.	.	.
CN(C)/C=C1\C(=O)Nc2ccccc21	-13.2%	19.5	-7.2%	-1.3%	-2.1%
Cc1cc(N/N=C/c2ccc(O)cc2O)nc(-c2ccccc2O)n1	-1.1%[10 µM]	-77.3*	?	?	-1.9%
COc1cccc(-c2cc(C(F)(F)F)n3nc(C(=O)N4CCCCC4c4cccnc4)cc3n2)c1 (stereo not given)	22.1%	-71.8*	?	?	-8.5%
